Records with an inconclusive call do not appear. Values without a mark were called inactive. Activity calls are given as the source filed them. The call rests on the fitted dose curve; in most records, active means well fitted inhibition curve with a large enough effect; inconclusive means small, poorly fitted or top-dose-only effect; inactive means flat fitted curve, though single readings scatter.
On the % scale 0 is the no-effect control and ±100 the full control effect.

Sequence of Phospholipid hydroperoxide glutathione peroxidase GPX4 (Homo sapiens) (P36969 whole entry, looked up): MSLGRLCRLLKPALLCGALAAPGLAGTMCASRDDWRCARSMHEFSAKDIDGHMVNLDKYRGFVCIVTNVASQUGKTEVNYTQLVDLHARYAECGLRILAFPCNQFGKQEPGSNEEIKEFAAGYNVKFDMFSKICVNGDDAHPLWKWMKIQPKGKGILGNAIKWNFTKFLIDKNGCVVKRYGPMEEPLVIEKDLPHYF

In this experiment the target is Phospholipid hydroperoxide glutathione peroxidase GPX4 (Homo sapiens) (UniProt P36969). Put plainly: Primary qHTS Assay for Inhibitors of Recombinant Selenoprotein Glutathione Peroxidase 4 (GPX4) (AID 1845192). Further: nearly all actives have a fitted effect of over 65% in size. Conditions: recombinant GPX4, GR-coupled NADPH fluorescence, 15 min; series mostly up to 50 µM; activity change, negative = inhibition: at the top concentration. An outline of the steps:
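GR-coupled readout: 100 nM GR, 1 mM GSH, 0.5 mM NADPH; NADPH fluorescence (ex 340/em 450 nm) read at t=0 and after 15 min RT. GPX4 200 nM, preincubated 30 min with compound; substrate 0.5 mM CHP.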
For the compound `NC(=O)N1CCC(CC(=O)N2CCC(C3c4ncc(Br)cc4CCc4cc(Cl)cc(Br)c43)CC2)CC1` (centres undefined), the “activity change, negative = inhibition” value is -0.959%. On the same count and under the same terms, the value for `C=C(C(=O)OC[C@H]1O[C@@H](OC(=O)/C=C/c2ccccc2)[C@H](O)[C@@H](O)[C@@H]1O)C(O)CO` (some centres undefined) was -8.07% [at 27.8 µM]; that for `CN(C)Cc1ccc(-c2cnn3c(-c4cccc(NC(=O)c5cccc(C(F)(F)F)c5)c4)ccnc23)cc1` was -9.09%. Same read-out and setting: the value for `OC1C=C2C3CN(Cc4cc5c(cc43)OCO5)C2CC1O` (centres undefined) was -7.76%; that for `CN(C)[C@@H]1CCc2[nH]c3ccc(NC(=O)c4ccc(F)cc4)cc3c2C1` was 6.42%; that for `COCc1c(Cl)ccc2c1CC[C@H]2c1ncc[nH]1` was 11.2%. The same measure, in the same setting: as for `CN1CCN(C2=Nc3ccccc3Nc3ccc(Cl)cc32)CC1`, the figure is -11.4%; as for `CC(C)C[C@@H](C(=O)N[C@@H](Cc1ccc(OCc2ccccc2)cc1)C(=O)NC(C)(C)C)N(C)Cc1ccc(C(C)(C)C)cc1`, -20.2%; as for `C=C1/C(=C/C=C2\CCC[C@]3(C)[C@@H]([C@H](C)/C=C/[C@@H](C)C(C)C)CC[C@@H]23)C[C@@H](O)C[C@@H]1O`, -10.7%. In the case of `C/C=C(/C)C(=O)O[C@H]1C=C(CO)C(=O)[C@H](OC(=O)/C(C)=C/CO)[C@H]1C(C)C`, the “activity change, negative = inhibition” value is -3.69% [at 27.8 µM]. Turning to `CC1(C(=O)Nc2ccc(F)nc2)CCCN1c1nc(Nc2cc(C3CC3)[nH]n2)c2cccn2n1` (centres undefined), the “activity change, negative = inhibition” value is -1.26%. As to `O=C(Nc1ccc2[nH]nc(-c3ccncc3)c2c1)[C@@H]1CCN(CC(=O)N2CCN(c3ccc(-c4ncccn4)cc3)CC2)C1`, the Potency result was “inactive”. Take `C/C(=N\N=C(N)N)c1cc(NC(=O)CCCCCCCCC(=O)Nc2cc(/C(C)=N/N=C(N)N)cc(/C(C)=N/N=C(N)N)c2)cc(/C(C)=N/N=C(N)N)c1`: the result was inactive. On to `COC(=O)C[C@H]1[C@]2(C)C3=C(C)[C@H](c4ccoc4)C[C@H]3O[C@@H]2[C@H](O)C2[C@](C)(C(=O)OC)C=CC(=O)[C@@]21C` (some centres undefined), for which the “activity change, negative = inhibition” value was 0.313% [at 27.8 µM]. Consider `Cc1[nH]c(/C=C2\C(=O)Nc3ccc(F)cc32)c(C)c1C(=O)NCCN1CCCC1`, for which the Potency result is “inactive”.

For `Cc1ccc(N2CCN(CCC3NC(=O)c4ccccc43)CC2)cc1C` (centres undefined), the “activity change, negative = inhibition” value is -2.07%. In the case of `c1ccc(-c2cnn3cc(-c4ccc(OCCN5CCOCC5)cc4)cnc23)cc1`, the outcome was inactive. Consider `COc1ccc(N(C(=O)Nc2c(C)cccc2C)c2cc(Nc3ccc(N4CCN(C)CC4)cc3)ncn2)c(OC)c1`, for which the “activity change, negative = inhibition” value is 10.4%. Still for that read-out and setting: the value for `O=C1Cc2c([nH]c3ccc(Br)cc23)-c2ncccc2N1` was 0.645%; that for `COc1ccc([C@H](Cc2ccncc2)c2ccccc2)cc1OC1CCCC1` was -4.97%.

As to `Cc1cc(C)c(S(=O)(=O)n2cc(C)cc2C)c(C)c1`, the “activity change, negative = inhibition” value is 10%.

As to `COC(=O)c1ccc2c(c1)nc(NC(=O)c1ccccc1)n2CCCc1ccccc1`, the “activity change, negative = inhibition” value was 14.9%. The same measure, in the same setting: the value for `C=C1CC[C@@H](O)[C@]2(C)CC[C@H]3C(=C)C(=O)O[C@@H]3[C@@H]12` was -4.03%; that for `COc1cc(CCO)ccc1O[C@@H]1O[C@H](CO)[C@@H](O)[C@H](O)[C@H]1O` was -6.55% [at 27.8 µM]. In the case of `Cc1[nH]c2ccc(F)cc2c1-c1nc2c3cccnc3c3ncccc3c2[nH]1`, the result was inactive.

Turning to `O=C(NNc1nc2cc(F)ccc2n2cccc12)c1cnccn1`, the “activity change, negative = inhibition” value is -4.41%.

For `CO[C@H]1C[C@@H]2CC[C@@H](C)[C@@](O)(O2)C(=O)C(=O)N2CCCC[C@H]2C(=O)O[C@H]([C@@H](C)C[C@@H]2CC[C@@H](O)[C@H](OC)C2)CC(=O)[C@H](C)/C=C(\C)[C@@H](O)[C@@H](OC)C(=O)[C@H](C)C[C@H](C)/C=C/C=C/C=C/1C`, the “activity change, negative = inhibition” value was -11.7%. Consider `C=C1C(=O)OC2/C=C(\C)CC/C=C(\C=O)C(OC)C(OC(=O)C(C)CC)C12` (centres undefined), for which the “activity change, negative = inhibition” value was -8% [at 27.8 µM]. The same measure, in the same setting: as for `COc1cc2ncnc(Nc3ccc(F)c(Cl)c3)c2cc1O`, the figure is -12.1%. The same measure, in the same setting: as for `COc1cccc(NCCC2(c3ccccc3)CC(C)(C)OC(C)(C)C2)c1`, the figure is -2.37%; as for `O=S(=O)(Nc1ccccc1N1CCCCC1)c1ccc(Cl)s1`, 8.56%. The same measure, in the same setting: the value for `COc1cc2c(cc1O)C1(Cc3ccc4c(c3C1O)OCO4)[N+](C)([O-])CC2` (centres undefined) was -12.8% [at 27.8 µM]; that for `Cn1cc(C2=C(c3coc4ccccc34)C(=O)NC2=O)c2cc(Br)ccc21` was -9.36%.

As for `C=C1C(=O)OC2C=C(C)CC/C=C(\CO)CC(O)C12` (centres undefined), the “activity change, negative = inhibition” value is 0.842%. For the compound `CC1(C)SCCN(S(=O)(=O)c2ccc(Oc3ccncc3)cc2)[C@H]1C(=O)NO`, the “activity change, negative = inhibition” value is -1.65%. The same measure, in the same setting: the value for `C=C1C(=O)OC[C@@H]1C/C=C(\C)CC1CC(C)C(=O)O1` (some centres undefined) was 2.77%; that for `CC(=O)O[C@]1(C(C)=O)CC[C@H]2[C@@H]3CCC4=CC(=O)CCC4=C3[C@@H](c3ccc(N(C)C)cc3)C[C@@]21C` was -11.5%. With `Cc1cc(-c2cc(OC(=O)c3ccccc3)ccc2Cl)cc2nnc(Nc3ccc(OCCN4CCCC4)cc3)nc12`, the “outcome” value was “inactive [at 27.8 µM]”. For the compound `C[C@H]1CO[C@@H]2Cn3cc(C(=O)NCc4ccc(F)cc4F)c(=O)c(O)c3C(=O)N12`, the “activity change, negative = inhibition” value was -2.25%.
